For 40 compounds, outcome and AC50 results are on record in PubChem BioAssay (EPA / NIEHS).

Structures are written as SMILES. Calls of active or inactive are those of the source. How the source made its calls: active means hit-call score of the fitted dose curve at least 0.9, where 1 is the maximum; inactive means score below 0.9.

This test is described as follows: ATG_RORE_CIS: Attagene CIS-FACTORIAL HepG2 Assay for human RAR-related Orphan Receptor Element (RORE) (AID 2282959). Particulars: HepG2 Attagene cis-factorial RORE reporter, mRNA; actives raise or lower the signal. Here is the method:
ATG_CIS is a cell-based, multiplexed-readout assay that uses HepG2, a human liver cell line, with measurements taken at 24 hours after chemical dosing in a 24-well plate.ATG_RORE_CIS is one of 52 assay component(s) measured or calculated from the ATG_CIS assay. It is designed to make measurements of mRNA induction, a form of inducible reporter, as detected with fluorescence intensity signals by Reverse transcription polymerase chain reaction (RT-PCR) and Capillary electrophoresis technology.Data from the assay component ATG_RORE_CIS was analyzed into 1 assay endpoint. This assay endpoint, ATG_RORE_CIS, was analyzed with bidirectional fitting relative to DMSO as the negative control and baseline of activity. Using a type of inducible reporter, measures of mRNA for gain or loss-of-signal activity can be used to understand the reporter gene at the transcription factor-level as they relate to the gene RORA and RORB and RORC. Furthermore, this assay endpoint can be referred to as a primary readout, because this assay has produced multiple assay endpoints where this one serves a reporter gene function. To generalize the intended target to other relatable targets, this assay endpoint is annotated to the nuclear receptor intended target family, where the subfamily is orphan.
Human liver HepG2 cells are transiently transfected with multiple reporter transcription units (MRTUs) in 6-well plates using FuGene 6 reagent (Roche; 3 ml FuGene/1 mg DNA). The MRTU constructs are regulated by a cis-regulating element (promoter). […] A major difference between the CIS and TRANS system is that in CIS activities of endogenous TFs are measured, whereas the TRANS assay evaluates changes in activities of exogenous, chimeric NR-Gal4 proteins. […] At the end of 24 hour incubation, total RNA was isolated using TriZol reagent (Invitrogen). The isolated RNA is then reverse-transcribed using oligo(dT) primer and Mo-MLV reverse transcriptase (Invitrogen) with DNAse I (Ambion) treatment for 30 min. The one-tenth of the produced cDNA was amplified by PCR using Taq DNA polymerase (Invitrogen) and two reporter sequence-specific primers. The PCR products were fluorescently labeled by primer extension with 6-arboxyfluorescein (6-FAM) 5'-labeled reporter sequence-specific primer (2 min at 95 C, 20 s at 68 C and 10 min at 72 C) and these products were digested with 5U of HpaI (New England Biolabs) for 2h at 37 C. The fragments were purified using Qiaquick PCR columns (Qiagen), analyzed on an ABI 3130xL genetic analyzer (Applied Biosystems) with peak positions identified by using a set of X-rhodamine (ROX)-labeled MapMarker1000 molecular weight standards (BioVentures). The raw capillary electrophoresis data was processed using Attagraph software (Attagene).
As for `CCCCCCCCCCCCCCCCCC(=O)O`, the outcome was inactive.

On to `Cc1ccccc1Cl`, for which the outcome was inactive.

On to `O=c1[nH]cc(F)c(=O)[nH]1`, for which the compound was classed as inactive.

As for `CNCc1cc(F)ccc1Oc1ccc(Cl)c(Cl)c1`, the call was inactive.

`CC(=O)Oc1ccccc1C(=O)O`: the result was inactive.

As for `Cc1nc(-c2ccc3c(c2)CCN(CCC2CCC(NC(=O)/C=C/c4ccc(F)cc4)CC2)CC3)no1` (stereo not given), the compound was called inactive.

As to `C1CCC(SSC2CCCCC2)CC1`, the compound was called inactive.

Take `O=C(OCCCCCOC(=O)c1ccccc1)c1ccccc1`: the outcome was inactive.

As a reminder, the AC50 is the concentration at which the activity in the assay is half-maximal. Turning to `CC1=C(/C=C/C(C)=C/C=C/C(C)=C/CO)C(C)(C)CCC1`, the AC50 is 27.9 µM (active).

Take `NCC1(Cc2noc(=O)[nH]2)CCCCC1`: the result was inactive.

With `Nc1ccc2c(c1)C(=O)c1ccccc1C2=O`, the compound was called inactive.

In the case of `Cc1cccc(Nc2cc(Cl)nc(SCC(=O)O)n2)c1C`, the compound was called inactive.

As for `CCCCC(CC)COC(=O)CC(C(=O)OCC(CC)CCCC)S(=O)(=O)O` (stereo not given), the compound was classed as inactive.

For `Cc1cc(NC(=O)C(=O)O)cc(C)c1Oc1ccc(O)c2c1CCC2`, the outcome was inactive.

Consider `CCCCOC(=O)CCCCCCCCC(=O)OCCCC`, for which the outcome was inactive.

In the case of `Nc1nc(N)c2nc(CNc3ccc(C(=O)N[C@@H](CCC(=O)O)C(=O)O)cc3)cnc2n1`, the result was inactive.

In the case of `CCCCc1ccc2c(n1)[C@@H](c1ccc(OC)cc1C[C@H](C)C(=O)O)[C@H](C(=O)O)[C@H]2c1ccc2c(c1)OCO2`, the outcome was inactive.

Turning to `Cc1ccc(Cl)cc1`, the call was inactive.

As for `Cc1nc(C)nc(N2C[C@@H](C)N(c3ccnc([C@@H](C)O)n3)[C@@H](C)C2)n1`, the compound was classed as inactive.

Regarding `CC(=O)OC/C=C(\C)CCC=C(C)C`, the call was inactive.

In the case of `Cc1ccc(C)c(O)c1C`, the compound was called inactive.

In the case of `Cc1ccc2ncccc2c1`, the compound was classed as inactive.

As to `COc1cc(S(=O)(=O)O)c(C)cc1N=Nc1c(O)ccc2cc(S(=O)(=O)O)ccc12`, the result was inactive.

For the compound `CC(C)(C)c1cc(O)c(C(C)(C)C)cc1O`, the AC50 was 22.6 µM (active).

On to `C=CCc1ccc(O)c(OC)c1`, for which the outcome was inactive.

Consider `COc1cc(C=O)ccc1O`, for which the outcome was inactive.

In the case of `Clc1cc(Cl)c(Cl)cc1Cl`, the compound was called inactive.

On to `O=C(N[C@@H](Cc1ccccc1)[C@@H](O)C(=O)N1C[C@@H](O)[C@@H](O)C1)c1cc2cc(Cl)ccc2[nH]1`, for which the outcome was inactive.

In the case of `CCCCCCCCCCCC(=O)OC`, the compound was classed as inactive.

With `CC=Cc1ccc(O)c(OC)c1`, the outcome was inactive.

As for `COc1cc(/C=C/C(=O)CC(=O)/C=C/c2ccc(O)c(OC)c2)ccc1O`, the call was inactive.

On to `COc1ccc2c(c1)c(CC(=O)O)c(C)n2C(=O)c1ccc(Cl)cc1`, for which the result was inactive.

Take `Cc1ccc(C)c(C)c1`: the compound was classed as inactive.

Regarding `CC(CO)OC(C)CO` (stereo not given) (tested in a mixture with another compound), the compound was classed as inactive.

Regarding `CNC(=O)[C@H]1O[C@@H](n2cnc3c(NCc4cc(Cl)ccc4OCc4cc(C)no4)ncnc32)[C@H](O)[C@@H]1N`, the result was inactive.

In the case of `CCOC(=O)C(C)(C)Oc1ccc(Cl)cc1`, the compound was called inactive.

As for `Nc1ccc(S(=O)(=O)c2ccc(N)cc2)cc1`, the outcome was inactive.

For the compound `NCCO`, the outcome was inactive.

For `CC(=O)C(C)=CC1C(C)=CCCC1(C)C` (stereo not given), the compound was called inactive.

Regarding `NC(=O)Cn1c(=O)cc(CCN2CCN(c3nccc4sccc34)CC2)c2ccc(F)cc21`, the call was inactive.
